The results in this text go back to PubChem BioAssay (NCI).

Test systems include HCT-15 colon; HT29 colon; SNB-75 CNS; SNB-19 CNS; U251 CNS; PC-3 prostate; SK-MEL-5 melanoma; UACC-62 melanoma; LOX IMVI melanoma; SK-MEL-28 melanoma.
Holding throughout (assay): NCI-60 one-dose screen, 48 h (100 = growth as untreated, 0 = no growth, -100 = all killed)
Common to all, as to conditions: 10 µM unless noted

The panel holds about 83,000 compounds, 20% with a hit somewhere; the sample as a whole holds those more often.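 96-well plates, one dose, 48 hours. Percent growth reported; active if below 10.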 A number with no mark means an inactive call. Active and inactive are the calls of the source.

For the compound `Cc1ccc(Nc2nc(N)nc(N)c2N=O)cc1Cl`, the growth in the test on HCT-15 colon is 70.6%; with HT29 colon, 64.3%; with SNB-75 CNS, 49.5%; with SNB-19 CNS, 97.5%; in the test on U251 CNS, 87%; in the test with PC-3 prostate it was 70.8%. Further, the growth was 93.5% in the test with SK-MEL-5 melanoma, 84.6% in the test with UACC-62 melanoma, 65.4% in the test on LOX IMVI melanoma and 93.5% in the test with SK-MEL-28 melanoma.

For `Clc1nc(N2CCC[N+]3(CC2)CC[N+]2(CCCNCC2)CC3)nc(N2CCC[N+]3(CC2)CC[N+]2(CCCNCC2)CC3)n1` (stereo not given), the growth in the test on HCT-15 colon was 83.2%; in the test with HT29 colon, 54.9%; in the test with SNB-75 CNS it was 123%; with SNB-19 CNS it was 112%; in the test with U251 CNS, 91.7%; in the test with PC-3 prostate, 101%. Moreover, the growth was 102% with SK-MEL-5 melanoma, 96.8% with UACC-62 melanoma, 98% with LOX IMVI melanoma and 92.2% in the test on SK-MEL-28 melanoma.

With `Nc1ncc(-c2ccc3ncnc(N4CCc5cc(F)c(Cl)cc54)c3c2)cn1`, the growth was 44.2% in the test with HCT-15 colon; 41.8% in the test on HT29 colon; -6.4% (active) with SNB-75 CNS; 59.6% in the test on SNB-19 CNS; 54.8% with U251 CNS; 28.3% with PC-3 prostate. Further, the growth is 59.9% with SK-MEL-5 melanoma, 23.8% in the test with UACC-62 melanoma, 37.6% in the test with LOX IMVI melanoma and 65.1% in the test on SK-MEL-28 melanoma.

Take `CN1CCN(Cc2ccc(NC(=O)c3cncc(C#Cc4c(N)ncc5cc(F)ccc45)c3)cc2C(F)(F)F)CC1`: the growth was -91.7% (active) in the test on HCT-15 colon; -74.8% (active) with HT29 colon; 45.1% in the test on SNB-75 CNS; -94.9% (active) in the test with SNB-19 CNS; -97.5% (active) with U251 CNS; 37.9% with PC-3 prostate. In addition, the growth in the test on SK-MEL-5 melanoma is -52.7% (active); in the test on UACC-62 melanoma, 29.4%; with LOX IMVI melanoma it was -81.4% (active); in the test with SK-MEL-28 melanoma it was -41.9% (active).

Regarding `C=C1/C(=C\C=C2/CCC[C@]3(C)[C@@H]([C@H](C)CCCC(C)(C)O)CC[C@@H]23)C[C@@H](OC(=O)CBr)C[C@@H]1O`, the growth with HCT-15 colon was 54.6%; with HT29 colon, 39.2%; in the test with SNB-75 CNS it was 49.1%; in the test on SNB-19 CNS, 94.6%; in the test on U251 CNS, 70.6%; with PC-3 prostate, 40%. For the same compound, the growth is 84.7% with SK-MEL-5 melanoma, 69% in the test with UACC-62 melanoma, -50.9% (active) in the test with LOX IMVI melanoma and 93.6% in the test with SK-MEL-28 melanoma.

`CCNCCNc1c(C)c(-c2ccc(C(F)(F)F)cc2)c(C#N)c2nc3ccccc3n12`: the growth with HCT-15 colon is 78.6%; with HT29 colon, 77.3%; with SNB-75 CNS, 57.6%; in the test on SNB-19 CNS, 78.6%; with U251 CNS, 78.8%; in the test on PC-3 prostate, 76.1%. In addition, the growth with SK-MEL-5 melanoma is 87.2%; with UACC-62 melanoma, 92.4%; with LOX IMVI melanoma it was 82.5%; in the test on SK-MEL-28 melanoma, 103%.

As to `CO[C@H]1/C=C/O[C@@]2(C)Oc3c(C)c(O)c4c(O)c(c5c(nc6cc(C)ccn65)c4c3C2=O)NC(=O)/C(C)=C\C=C\[C@H](C)[C@H](O)[C@@H](C)C(O)[C@@H](C)[C@H](OC(C)=O)[C@@H]1C` (stereo not given in full), the growth is 103% with HCT-15 colon; 96.7% in the test with HT29 colon; 86.4% with SNB-75 CNS; 99.9% in the test on SNB-19 CNS; 98.2% in the test with U251 CNS; 90.4% in the test on PC-3 prostate. For the same compound, the growth is 103% in the test on SK-MEL-5 melanoma, 98% with UACC-62 melanoma, 95.9% in the test with LOX IMVI melanoma and 104% in the test on SK-MEL-28 melanoma.

For the compound `Cc1ccc(S(=O)(=O)c2nc(-c3ccccc3)oc2S(C)=O)cc1` (stereo not given), the growth is -53.1% (active) in the test on HCT-15 colon; -31.8% (active) with HT29 colon; 66.7% with SNB-75 CNS; 68.9% in the test with SNB-19 CNS; 45.1% with U251 CNS; 22.3% in the test with PC-3 prostate. Besides, the growth is 44.4% with SK-MEL-5 melanoma, 50.6% with UACC-62 melanoma, -87.7% (active) in the test on LOX IMVI melanoma and -63.2% (active) with SK-MEL-28 melanoma.

For `O=C(Nc1cccc2c1C(=O)c1cccc(NC(=O)c3ccc(C(=O)Nc4cccc5c4C(=O)c4cccc(NC(=O)c6ccccc6)c4C5=O)cc3)c1C2=O)c1ccccc1`, the growth in the test with HCT-15 colon is 105%; in the test with HT29 colon, 112%; with SNB-75 CNS, 89.7%; with SNB-19 CNS it was 105%; in the test on U251 CNS, 101%; in the test on PC-3 prostate, 87.7%. For the same compound, the growth with SK-MEL-5 melanoma is 105%; in the test with UACC-62 melanoma it was 89%; in the test on LOX IMVI melanoma, 102%; with SK-MEL-28 melanoma, 103%.

`C/C(=N\NC(=O)c1ccc(C(C)(C)C)cc1)c1ccc(O)cc1O`: the growth is 16.5% in the test on HCT-15 colon; 25.3% with HT29 colon; 54.7% in the test on SNB-75 CNS; 40.1% in the test on SNB-19 CNS; 25.2% with U251 CNS; 33.8% in the test on PC-3 prostate. Besides, the growth in the test on SK-MEL-5 melanoma is -41.9% (active); in the test with UACC-62 melanoma, 14.1%; in the test with LOX IMVI melanoma, -4.95% (active); in the test on SK-MEL-28 melanoma it was 36.1%.

As to `COc1ccc(/C=C2/CCc3cc4ccc(OC)cc4[o+]c32)c(O)c1`, the growth in the test on HCT-15 colon is 4.44% (active); in the test on HT29 colon, 29.6%; with SNB-75 CNS, 90.9%; in the test with SNB-19 CNS it was 63.1%; with U251 CNS, 69.4%; in the test on PC-3 prostate, 8.84% (active). Besides, the growth in the test with SK-MEL-5 melanoma is 67.8%; in the test on UACC-62 melanoma it was 47.5%; in the test with LOX IMVI melanoma, 7.79% (active); in the test on SK-MEL-28 melanoma, 47.8%.

On to `CCC(C)C(N)C(=O)NC(CC(C)C)C(=O)N1CCCC1C(=O)NC(Cc1c[nH]c2ccccc12)C(=O)NC(CCCCN)C(=O)NC(Cc1c[nH]c2ccccc12)C(=O)N1CCCC1C(=O)NC(Cc1c[nH]c2ccccc12)C(=O)NC(Cc1c[nH]c2ccccc12)C(=O)N1CCCC1C(=O)NC(Cc1c[nH]c2ccccc12)C(=O)NC(CCCNC(=N)N)C(=O)NC(CCCNC(=N)N)C(N)=O` (stereo not given), for which the growth is 106% with HCT-15 colon; 83.5% in the test on HT29 colon; 105% in the test with SNB-75 CNS; 106% in the test on SNB-19 CNS; 112% in the test on U251 CNS; 91.7% with PC-3 prostate. The growth with SK-MEL-5 melanoma was 104%; with UACC-62 melanoma, 102%; with LOX IMVI melanoma it was 98.5%; with SK-MEL-28 melanoma, 114%.
